“And” between values parts separate entries of the source, which are not always exact repeats. Identical values can stand only once. Results filed as inconclusive are left out. A number with no mark means an inactive call. The source made the active and inactive calls. Calls follow the shape of the dose curve; as a rule, active = well fitted inhibition curve with a large enough effect; inconclusive = small, poorly fitted or top-dose-only effect; inactive = flat fitted curve, though single readings scatter.
Each molecule was assayed on KB-3-1 (assay: Cytotoxic Profiling of Annotated Libraries Using Quantitative High-Throughput Screening (AID 1296008; also: nearly all actives have a fitted effect of over 60% in size)). Conditions: Five cell lines viability, CellTiter-Glo ATP luminescence, 48-72 h; max response: stronger effect = lower value.
From the text: Cell-based phenotypic screening is a commonly used approach to discover biological pathways, novel drug targets, chemical probes and high-quality hit-to-lead molecules. Many hits identified from high-throughput screening campaign are ruled out through a series of follow-up potency, selectivity/specificity, and cytotoxicity assays. Prioritization of molecules with little or no cytotoxicity for a more in-depth downstream evaluation influence the future direction of projects, so cytotoxicity profiling of the screening libraries at early stage is essential for increasing the likelihood of candidate success. […] For the annotated library, we also examined the primary targets and mechanistic pathways regularly associated with cell death. To our knowledge, this is the first study to use high-throughput screening to profile large libraries for cytotoxicity assessment in both normal and cancer cell lines. In summary, the results generated here constitutes a valuable resource for the scientific community and provides insight on identifying cytotoxic compounds with particular mechanisms of action, and prioritizing compounds with suitable cytotoxicity profile for further evaluation.
A pintool (Kalypsys) was used to transfer 23 nL of compound solution to the 1536-well assay plates. After 48 or 72 hr incubation at 37 degree Celsius, 5% CO2 and 95% humidity, 2.5 uL of CellTiter-Glo (Promega) was dispensed into each well using a dispenser (Aspect Automation, St. Paul, MN) with solenoid valves (Lee Valves, Westbrook CT). Plates were left at room temperature for 10 min before imaging the ATP-coupled luminescence using a ViewLux microplate imager (PerkinElmer, Waltham, MA).
% is scaled to controls: 0 for no effect and ±100 for the full control effect; potency is read from the fitted curve at half-maximal effect.

Row | SMILES | max response | Potency
1 | C[N+]12CCC(CC1)C(OC(=O)C(O)(c1ccccc1)c1ccccc1)C2 (stereo not given) | 1.71% | –
2 | CCc1cc(Cl)c(OC)c(C(=O)NC[C@@H]2CCCN2CC)c1O | -11.4% and -0.677% and -21.5% | –
3 | CCN(CC)CCNC(=O)COc1ccc(OC)cc1 | 7.84% | –
4 | CC(C)(C)CC(C)(C)c1ccc(O)c(-n2nc3ccccc3n2)c1 | 2.75% | –
5 | Nc1ccc(S(=O)(=O)Nc2cnc3ccccc3n2)cc1 | -10.8% | –
6 | C/C=C/c1ccc(O)c(OC)c1 | -3.67% | –
7 | CCCCNc1ccc(C(=O)OCCOCCOCCOCCOCCOCCOCCOCCOCCOC)cc1 | -13.9% | –
8 | CCC1Nc2cc(Cl)c(S(N)(=O)=O)cc2S(=O)(=O)N1 (stereo not given) | -3.7% | –
9 | CC(CNC1CCCCC1)OC(=O)c1ccccc1 (stereo not given) | 3.78% | –
10 | COc1ccc(C(=O)c2ccccc2)c(O)c1 | -18.9% | –
11 | Cc1cc(C)cc(OCC2CNC(=O)O2)c1 (stereo not given) | 2.21% | –
12 | NC(=O)c1ccccc1O | 10.4% | –
13 | O=S(=O)(O)c1ccc(O)cc1 | -1.6% | –
14 | COc1ccc2c(c1)c1c3n2CCN(C)C3=NCC1 | 0.417% | –
15 | CN(CCCN1c2ccccc2CCc2ccccc21)CC(=O)c1ccc(Cl)cc1 | 3.26% | –
16 | CCC(CC)(CC(=O)Nc1cccc(/C=C/c2nc(C3CCC3)cs2)c1)C(=O)O | -22.9% | –
17 | CCc1ccc(C(=O)C(C)CN2CCCCC2)cc1 (stereo not given) | -1.02% | –
18 | CC(=O)N[C@@H](CCC(=O)O)C(=O)O | -11.1% | –
19 | C[C@H]1O[C@@H](O[C@H]2CC[C@@]3(C)[C@H](CC[C@@H]4[C@@H]3C[C@@H](O)[C@]3(C)[C@@H](C5=CC(=O)OC5)CC[C@]43O)C2)C[C@H](O)[C@@H]1O[C@H]1C[C@H](O)[C@H](O[C@H]2C[C@H](O)[C@H](O[C@@H]3O[C@H](CO)[C@@H](O)[C@H](O)[C@H]3O)[C@@H](C)O2)[C@@H](C)O1 | – | 259 nM (active)
20 | NC(=O)n1c(O)c(C(=O)c2cccs2)c2cc(Cl)ccc21 | 2.04% | –

Row | SMILES | max response | Potency
21 | COc1ccc(C(Cl)=C(c2ccc(OC)cc2)c2ccc(OC)cc2)cc1 | 9.01% | –
22 | Cc1cccc(C)c1NC(=O)CN1CCCCCC1 | 2.19% | –
23 | CC(=O)OCC(=O)[C@H]1CC[C@H]2[C@@H]3CCC4=CC(=O)CC[C@]4(C)[C@H]3CC[C@]12C | -19.8% | –
24 | Cc1cc(NS(=O)(=O)c2ccc(N)cc2)nc(C)n1 | 15.3% | –
25 | FC(F)(F)C(F)(F)C(F)(F)C(F)(F)C(F)(F)C(F)(F)C(F)(F)C(F)(F)Br | 13.3% | –
26 | COc1cc(C)nc(-n2nc(C)cc2OC)n1 | 4.41% | –
27 | CCOC(=O)c1c(N)sc2c1CCN(Cc1ccccc1)C2 | -15.4% | –
28 | CN1CCN(CCC(=O)N2c3ccccc3Sc3ccc(C(F)(F)F)cc32)CC1 | 5.81% | –
29 | CO[C@H]1C=CO[C@@]2(C)Oc3c(C)c(O)c4c(O)c(c(/C=N/N5CCN(C)CC5)c(O)c4c3C2=O)NC(=O)/C(C)=C\C=C[C@H](C)[C@H](O)[C@@H](C)[C@@H](O)[C@@H](C)[C@H](OC(C)=O)[C@@H]1C | -19.7% | –
30 | NC(=O)C1(N2CCCCC2)CCN(CCCC(=O)c2ccc(F)cc2)CC1 | 5.68% | –
31 | CCNC(=O)NCc1cccc(Cl)c1 | 2.4% | –
32 | O=C1[C@H](CC[C@H](O)c2ccc(F)cc2)[C@@H](c2ccc(O)cc2)N1c1ccc(F)cc1 | -8.72% and 5.64% | –
33 | C=C1c2cccc(O)c2C(O)=C2C(=O)[C@]3(O)C(O)=C(C(N)=O)C(=O)[C@@H](N(C)C)[C@@H]3[C@@H](O)[C@H]12 | -4.44% | –
34 | CCCCCCCCCCCCCCC[C@H](O)[C@@H](N)CO | -4.68% | –
35 | NS(=O)(=O)Cc1noc2ccccc12 | 2.97% | –
36 | Cc1ccc2c(Br)cc(Br)c(O)c2n1 | 8.29% | –
37 | O=C1C(O)=C(O)C(=O)C(O)=C1O | -3.2% | –
38 | NCc1ccccc1Sc1ccccc1CO | 6.51% | –
39 | CN1CCC(OC(c2ccccc2)c2ccccc2)CC1 | -12.2% | –
40 | C[C@@H](O)[C@H]1C(=O)N2C(C(=O)O)=C(S[C@@H]3CN[C@H](CNS(N)(=O)=O)C3)[C@H](C)[C@H]12 | 7.85% | –

From PubChem BioAssay (NCATS)
